Experimental findings from ChEMBL document CHEMBL4513216, “Probing the Open Global Health Chemical Diversity Library for Multistage-Active Starting Points for Next-Generation Antimalarials” (ACS Infect Dis, 2020) are described below.

The structures appear in SMILES notation. About 8,600 (12%) of roughly 69,000 compounds showed an effect of 50% or more. The list comes from a sample in which strong results are over-represented; it also holds similar structures and randomly drawn compounds.

The subject of the test is Plasmodium berghei. Briefly: Screen against P. berghei liver stage (PbLuc), transformed with Luciferase, at 10uM. The class given is functional, HepG2. The following applies: tested at 10 uM.
For `Cc1cc(C)cc(C(=O)N2CCCN(CC(N)=O)CC2)c1`, the INHIBITION stood at 0.348%.

Take `O=C(COc1ccccc1)N1C[C@@H]2COC[C@]2(COc2cccnc2)C1`: the INHIBITION was determined as 50.3%.

Consider `CN(Cc1nc2ccccc2c(=O)[nH]1)C[C@@H]1CCCN2CCCC[C@H]12`, for which the INHIBITION stood at 42.6%.

With `COCC(c1cccc(C(F)(F)F)c1)N(C)C(=O)c1cccnc1` (stereo not drawn), the INHIBITION amounted to -34.5%.

Turning to `CCCNC(=O)NC(C)c1ccccn1` (stereo not drawn), the INHIBITION stood at 21.2%.

With `c1cncc(CN2Cc3nccn3CC(Cn3cccn3)C2)c1` (stereo not drawn), the INHIBITION is given as 30.3%.

On to `Cc1nc(C)c(CNCC2CCCn3ccnc32)s1` (stereo not drawn), for which the INHIBITION was 28.7%.

Regarding `CS(=O)(=O)c1ccc2c(c1)N(C(=O)Cc1ccc(F)cc1)CCC2`, the INHIBITION came out at 47.7%.

Consider `Cc1c[nH]nc1C1CCN(C(=O)C2CCOCC2)C1` (stereo not drawn), for which the INHIBITION was 3.48%.

With `Cc1nccn1-c1ccc(NS(=O)(=O)c2cnn(C)c2)cn1`, the INHIBITION was 4.95%.

In the case of `Cc1cc(CN(C)C(C(=O)O)c2cccc(C(F)(F)F)c2)on1` (stereo not drawn), the INHIBITION is reported as -21.2%.

Consider `Cc1n[nH]c(C)c1CCNC(=O)C1CCCN(CC(N)=O)C1` (stereo not drawn), for which the INHIBITION was found to be 74.4%.

Consider `CSCC(=O)N(C)Cc1ccc(N(C)C)cc1`, for which the INHIBITION came to 47.4%.

Consider `COc1ccc(C(CNC(=O)NCc2csc(C)n2)N(C)C)cc1` (stereo not drawn), for which the INHIBITION came to 23.5%.

Take `Cc1cc(CN2CC[C@H]3C[C@H](c4nccs4)O[C@@H]3C2)no1`: the INHIBITION is on record as 25%.

Regarding `COCC1CN(Cc2ccoc2)Cc2nn(CC3CC3)cc21` (stereo not drawn), the INHIBITION is listed as 1.9%.

With `CC(C)c1cc(CN2CCC(N)CC2)on1`, the INHIBITION came out at 41.2%.

With `Fc1cccc2[nH]c(CN3CCn4c(nnc4C4CC4)C3)nc12`, the INHIBITION came to -33.5%.

With `Cc1ccccc1N1CCN(C(=O)CCc2nncn2C)C(C)C1` (stereo not drawn), the INHIBITION is given as 8.38%.

`CS(=O)(=O)N[C@@H]1COC[C@@H]2CN(Cc3ccco3)C[C@@H]21`: the INHIBITION turned out to be 18.4%.

For `Cn1cccc1CCC(=O)N1CCC2(CC1)c1ccccc1CC2O` (stereo not drawn), the INHIBITION is recorded as 60.1%.

Take `Cc1cnn(CC2CN(Cc3cccnc3)CCO2)c1` (stereo not drawn): the INHIBITION is recorded as -7.81%.

For the compound `O=C(C[S+]([O-])Cc1csc(C2CCCC2)n1)NC1CCCC1` (stereo not drawn), the INHIBITION is 36.9%.

`CN(C)c1cc2c(nn1)CCN(C(=O)C1COc3ccccc3C1)C2` (stereo not drawn): the INHIBITION amounted to 20.2%.

Consider `COCC1CN(Cc2ccc(OC)cc2)Cc2nnn(CC3CC3)c21` (stereo not drawn), for which the INHIBITION is 18.7%.

In the case of `CC(C)NC(=O)c1nc(Cn2c(C(F)F)nc3ccccc32)no1`, the INHIBITION is given as 62.4%.

`O=C(O)c1ccccc1-c1ccc(Cn2c(=O)cc[nH]c2=O)cc1`: the INHIBITION is recorded as 2.55%.

On to `Cc1cc(CN2C[C@@H]3CCCO[C@@H]3[C@H](NS(C)(=O)=O)C2)no1`, for which the INHIBITION is on record as -13%.
